This is an account of results in PubChem BioAssay (NCI).

Compounds without any hit were thinned out: in the full panel of roughly 83,000, 20% have a hit.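 Compound tested at a single concentration for 48 hours in 96-well plates; a percent growth value below 10 was scored as active.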 Active and inactive are the calls of the source.

In the experiment the test system is UACC-62 melanoma. The experiment is described as follows: NCI-60 one-dose screen, 48 h (100 = growth as untreated, 0 = no growth, -100 = all killed). The conditions noted are these: 10 µM unless noted. On the procedure: Growth inhibition of the UACC-62 human tumor cell line is measured as a screen for anti-cancer activity. Cells are grown in 96 well plates and exposed to the test compound for 48 hours. Compounds are tested at a single concentration, which is 10^-5 M for most compounds. The reported endpoint is percent growth (GI% or GIPRCNT), where numbers from 0 - 100% represent growth inhibition, and numbers from -100% - 0 represent cell death. For example, a value of 40 represents 60% growth inhibition. A value of 0 means no net growth occurred over the course of the experiment. A value of -40 indicates 40% of cells at the beginning of the experiment died by the end of the experiment. A value of -100 means all cells are dead at the end of the experiment.
NCI-60 Human Tumor Cell Lines Screen was performed using the standard one-dose NCI protocol, which is described in more detail at https://dtp.cancer.gov/discovery_development/nci-60/default.htm.
Compounds with GIPRCNT values below 10 were considered active. Activity score was based on GIPRCNT using the following formula: […]
Score is 0 for GIPRCNT values of 100 or above, 50 for GIPRCNT values of 0, and 100 for GIPRCNT values of -100.
Regarding `CN(C)CCNc1nc2ccccc2c2c1c1c(n2Cc2ccccc2)-c2ccccc2C1=O`, the growth is -94.1% (active).

Consider `COc1cc(CCC[P+](c2ccccc2)(c2ccccc2)c2ccccc2)cc2c1OCO2`, for which the growth was -3.87% (active).

As for `Cn1cc(-c2csc(-c3cccc(F)c3)n2)c2cccnc21`, the growth was -67% [100 µM] (active).

Consider `COc1ccc(-c2nc3ccc4[nH]ncc4c3c3c2CCCC3)cc1B(O)O`, for which the growth was 47.1% (inactive). For the compound `Cc1cc(/C=C\c2ccc3ccccc3[n+]2C)c(O)c2ncccc12`, the growth was -26.5% (active). Next, `CC(=O)c1ccc(NCC(=O)Nc2ccccn2)cc1`: 97% (inactive); `C[C@H]1[C@H]2[C@H]3CC[C@@H]4[C@@]5(C)C/C(=C/c6ccco6)C(=O)C(C)(C)[C@@H]5CC[C@@]4(C)[C@]3(C)CC[C@]23CO[C@]1(C)[C@@H](C(=O)/C=C\c1ccco1)C3`: 26% (inactive). Next, `NC(=N\N=C/c1ccccc1[N+](=O)[O-])/C(N)=N\N=C/c1ccccc1[N+](=O)[O-]`: 108% (inactive); `CC/C=C1/C(=O)C=C[C@@H]1C/C=C\CCCC(=O)O`: 30.7% (inactive); `Cc1cc(NCCCCNc2ccnc3cc(Cl)ccc23)nc(Nc2ccc(C(=O)N3CCCC3)cc2)n1`: -33.6% (active).

In the case of `N#Cc1c(N)nc(NCCO)nc1-c1ccc(F)cc1`, the growth was 95% (inactive).

Regarding `COCCc1ccc(OCC(O)CNC(C)C)cc1` (stereo not given), the growth was 113% (inactive). The result for `Cc1c(C(=O)N[C@@H](Cc2ccccc2)C(=O)C(=O)NCCc2ccccc2)[nH]c2ccccc2c1=O` reads 92.1% (inactive); that for `Cc1ccc(S(=O)(=O)Oc2cc(OS(=O)(=O)c3ccc(C)cc3)cc(OS(=O)(=O)c3ccc(C)cc3)c2)cc1`, 86.1% (inactive). Next, `COc1cccc(-c2nc3sccn3c2-c2ccnc(NCCNS(=O)(=O)c3cccc(F)c3)c2)c1`: -17.9% (active); `Cc1ccc(C2SCC(=O)N2Cc2ccccc2)cc1` (stereo not given): 91.7% (inactive). Next, `CCCCOc1nc2ccccc2cc1C1CNC(=O)c2ccccc2N1` (stereo not given): 32.6% (inactive); `CC(C)(C)CC(C)(C)Nc1c(-c2ccncc2)nc2cnccn12`: 92.9% (inactive). As to `CCCCCCCOc1c(OC)cc(C2CC(=O)Nc3c2c(C)nn3-c2nc3ccccc3[nH]2)cc1OC` (stereo not given), the growth was -49.2% (active).

In the case of `COc1ccc2oc3c(C)c4c(c(C)c3c2c1)C(=O)N(Cc1ccccc1)C4=O`, the growth was 92.5% (inactive).

`CCc1ccccc1-n1c(-c2ccc(Cl)cc2)cc(-c2ccc(OC)cc2)c(C#N)c1=O`: the growth was 89.1% (inactive).

Take `COc1ccc(/C=N/C2=C(C#N)C(c3ccc(OC)cc3)c3ccc4ccccc4c3O2)cc1` (stereo not given): the growth is 57.8% (inactive). The result for `COc1cc(C(=O)/C=C/c2c(C(F)(F)F)nc3sccn23)cc(OC)c1OC` reads -13.8% (active); that for `N#CC1=C(NC=O)Oc2c(ccc3ccccc23)C1c1ccccc1` (stereo not given), 30.9% (inactive). For `CN(C)CC1C(=O)O[C@H]2[C@H]1CC/C(COC(=O)c1cc3ccccc3[nH]1)=C\CC[C@@]1(C)O[C@@H]21` (stereo not given in full), the growth was -52% (active).

As for `N#Cc1c(-c2ccccc2)cc(-c2ccc(Nc3nc(Nc4ccc(F)cc4)nc(Nc4ccc(F)cc4)n3)cc2)nc1N`, the growth was 98.6% (inactive). The result for `COc1ccc2c(c1)O/C(=C\c1cccc(OCC(=O)Nc3nc(C)c(C)s3)c1)C2=O` reads 81.7% (inactive). The result for `Cn1c(=O)c2[nH]c(NN)nc2n(C)c1=O` reads 114% (inactive); that for `Cc1ccc(C(=NN=C(N)N)c2ccc(C)cc2)cc1`, 31.6% (inactive); that for `Cc1ccc(C(=O)C2=C(O)C(=O)N(Cc3cccnc3)C2c2ccccc2F)o1` (stereo not given), 102% (inactive). As for `O=c1[nH]c2ccccc2n1C1CCN(CCOc2ccccc2)CC1`, the growth was 86% (inactive).

On to `COc1cc(N2C(=O)c3nccnc3C2=O)cc(OC)c1OC`, for which the growth is 114% (inactive). Next, `COc1cc(Cn2ncc3ccc(NC(=O)c4cc5ccccc5oc4=N)cc32)cc(OC)c1OC`: 55.2% (inactive); `COC(=O)c1c2c(c(C)[n+]([O-])c1C)C(=O)C(NCc1ccc(F)c(Cl)c1)=CC2=O`: -42% (active). Next, `CCCCCCCCCCCC(c1ccccc1)[N+](C)(C)C` (stereo not given): 6.22% (active); `CN1CCN(CC(=O)Nc2nc(-c3cccc(NS(=O)(=O)c4cccc5c(N(C)C)cccc45)c3)cs2)CC1`: 54% (inactive); `C=C1C(=O)O[C@H]2[C@H]1CC/C(COC(=O)C(=O)c1c[nH]c3ccc(OC)cc13)=C\CC[C@@]1(C)O[C@@H]21`: -76.6% (active).

Consider `CC1(C)CC(=O)CC2(C1)N=C(N)Nc1nc3ccccc3n12` (stereo not given), for which the growth is 95.9% (inactive). Next, `COC1=C(OC)C(=O)C(OC)=C(OC)C1=O`: 102% (inactive); `Cc1nc2ccccc2n1CC1NC(=O)NC1=O` (stereo not given): 98.4% (inactive).
